Screening results as filed in PubChem BioAssay.
CYP2C19 act: activators of human cytochrome P450 2C19. recombinant CYP2C19, luciferin-H EGE luminescence; hits give high values; 0 = fully inhibited enzyme, 1 = untreated enzyme. activation factor at 5 µM. 96,000 tested, under 10 active;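 active means activation factor of at least 2 at 5 µM in the primary screen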;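 further: 0 = wells with 2.5 mM tranylcypromine and 1 = vehicle-only wells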
CYP2C9 act: CYP2C9 (human) activation; AID 1024; hit rate 1.4% among 96,000; P11712; activation factor at 5 µM; recombinant CYP2C9, luciferin-H conversion, luminescence; hits give high values; factor 1 = untreated enzyme, 0 = blocked;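 active means activation factor of 2 or more for CYP2C9 at a 5 µM dose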;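 further: 0 = sulfaphenazole-blocked wells and 1 = vehicle-only wells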
Target sequence (P11712 whole entry, looked up): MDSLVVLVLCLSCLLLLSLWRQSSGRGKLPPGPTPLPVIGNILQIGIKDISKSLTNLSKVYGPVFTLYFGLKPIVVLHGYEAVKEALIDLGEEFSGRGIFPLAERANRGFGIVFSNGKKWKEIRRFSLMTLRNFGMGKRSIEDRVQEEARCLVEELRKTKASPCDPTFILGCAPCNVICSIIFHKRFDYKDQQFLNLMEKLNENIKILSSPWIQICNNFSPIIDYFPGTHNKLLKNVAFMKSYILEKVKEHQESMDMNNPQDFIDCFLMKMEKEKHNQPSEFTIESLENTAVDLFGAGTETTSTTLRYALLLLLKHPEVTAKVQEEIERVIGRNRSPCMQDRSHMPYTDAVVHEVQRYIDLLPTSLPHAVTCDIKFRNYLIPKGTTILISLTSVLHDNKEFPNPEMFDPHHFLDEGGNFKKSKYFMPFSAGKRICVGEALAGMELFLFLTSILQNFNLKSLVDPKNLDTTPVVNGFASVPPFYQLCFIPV
E-sel TNF inh: blocks E-selectin expression induced by TNF alpha | hit rate 0.71% among 120,000 | HUVEC TNFa-induced E-selectin immunofluorescence, high content | AID 1246 | inhibition, % at 2 µM;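 active means inhibition above the batch mean plus 3 SD, and confirmed as a hit on visual image review, cut at about 43% in these data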;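 further: 0% = TNF-stimulated DMSO wells and 100% = unstimulated control wells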
CYP2C19 inhib: inhibitors of human CYP2C19; P33261; CYP2C19 Supersomes, luciferin-H EGE luminescence, 30 min; inhibition, % at 5 µM; hit rate 21% among 96,000;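 active means CYP2C19 inhibition above a set limit at 5 µM in the primary screen, cut at about 50% in these data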;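 further: plate controls were negative control wells for no effect and 2.5 mM tranylcypromine positive control for full effect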
CYP2C9 inh: human CYP2C9 inhibition; P11712; CYP2C9 Supersomes, luciferin-H conversion, luminescence; inhibition, % at 5 µM; hit rate 20% among 96,000;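 active means blocking of liver enzyme CYP2C9 beyond about 50% at 5 µM, limit read from the data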
cytoskel mod: cytoskeleton assembly modification | HUVEC TNFa F-actin phalloidin imaging, high content | inhibition, % at 2 µM | hit rate 0.18% among 91,000 | AID 836;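 active means inhibition above the batch mean plus 3 SD and confirmed as a hit by visual image inspection, cut at about 30% in these data, passing the limit was not always enough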
An asterisk follows results filed as active; x = not tested or not shown. This is a sample that favours compounds with a hit; in the whole collection about 22% have one here.

SMILES	CYP2C19 act	CYP2C9 act	E-sel TNF inh	CYP2C19 inhib	CYP2C9 inh	cytoskel mod
COc1ccc(CCNC(=O)C(C(=O)c2ccccc2)n2cc(Cl)ccc2=O)cc1OC (configuration not stated)	x	x	21	x	x	x
Cc1cccc2c1-c1sc(C(=O)Nc3nccs3)cc1CO2	1	0.8	x	0	21	1
CC(C)CCn1nnnc1CN1CCN(c2ccccc2)CC1	x	x	-10	x	x	x
COc1cccc(CNc2ccc([N+](=O)[O-])cc2Cl)c1O	x	x	16	x	x	x
COc1ccc(OC)c(C(=O)c2ccc(C(=O)N3CCCCC3)cc2)c1	0.9	0.3	20	13	73*	0
CNc1nc(N(C)C)nc(N(C)C)n1	x	x	10	x	x	8
Cc1ccccc1Nc1nc(N)nc(COC(=O)C(NC(=O)c2ccco2)C(C)C)n1 (configuration not stated)	0.7	0.4	x	31	59*	-7
CCOC(=O)N1CCN(C(=O)C2CCCN(S(=O)(=O)c3ccc(C)cc3)C2)CC1 (configuration not stated)	0.5	1.6	1	53*	-57	3
Oc1ccccc1C1=Nc2ccccc2N=C(c2cccs2)C1	0.8	0.6	-13	23	38	-7
CCOC(=O)C(C)Oc1cccc2c(=O)n(CC(=O)NCc3ccco3)ccc12 (configuration not stated)	x	x	x	x	x	3
Clc1ccc(CSc2nnc(NC3=NCCCCC3)s2)cc1	0.1	0.3	10	91*	67*	25
C=C(C)CNC(=O)c1ccc(OC2CCN(S(=O)(=O)N(C)C)CC2)cc1	x	x	-7	x	x	x
O=C(Nc1ccc(Cc2ccncc2)cc1)C1CCC(N2C(=O)C3C4C=CC(C5CC45)C3C2=O)CC1 (configuration not stated)	0.6	0.3	8	40	74*	6
CCCCNC(=O)c1ccc(CNS(=O)(=O)c2ccc(Br)cc2)cc1	x	x	8	x	x	x
CCC(C)C(NC(C)=O)C(=O)NC(=O)NC(c1ccccc1)c1ccccc1 (configuration not stated)	0.2	0.2	0	78*	80*	-1
Cc1c(C(=O)O)oc2ccc(S(=O)(=O)NCc3ccc(F)cc3)cc12	1.1	0.3	-3	-7	72*	9
CCCc1[nH]nc2c1C(c1ccc(OCCN3CCOCC3)c(OC)c1)C(C#N)=C(N)O2 (configuration not stated)	0.9	0.6	-29	12	44	x
CCCCCc1nc2ccccc2c(=O)n1NC(=O)c1c(O)c2cccc3c2n(c1=O)CCC3	x	x	72*	x	x	-17
Cc1cc(C)c(NC(=O)CSc2nnc(-c3ccncc3)n2Cc2ccco2)c(Cl)c1	0.2	0.1	x	79*	92*	-8
Cc1cc(=O)oc2c3c4c(cc12)OCCN4CCC3	x	x	-7	x	x	3
CCc1nnc(NC(=O)CSc2ccc(-c3nc4ccccc4[nH]3)cn2)s1	0.8	0.5	-31	23	51*	-29
Cc1cccc(CCNS(=O)(=O)c2ccc3c(c2)oc(=O)n3C)c1	0.1	1.4	x	89*	-43	-34
Brc1ccc(-c2nnc(-c3ccccc3)c(N3CCSCC3)n2)cc1	1	0.9	-46	2	13	-17
COc1ccc(C(=O)N2CCCC(c3nc(-c4cc(OC)c(OC)c(OC)c4)no3)C2)cc1 (configuration not stated)	0.7	0.3	2	31	66*	25
COC(=O)c1ccccc1NC(=S)NC(=O)COc1ccc(C(C)C)cc1	x	x	-6	x	x	x
SMILES	CYP2C19 act	CYP2C9 act	E-sel TNF inh	CYP2C19 inhib	CYP2C9 inh	cytoskel mod
C=CCn1c(COc2ccc(OC)cc2)nnc1SCn1nnc2ccccc2c1=O	x	x	2	x	x	x
CCOc1ccc(-c2nnn(CC(=O)NCCc3c[nH]c4ccccc34)n2)cc1	0.9	1	4	5	1	-16
CCOc1ccc(S(=O)(=O)Nc2cc(OC)ccc2OC)cc1	0	0.4	x	100*	55*	3
N#CC1=C(N)C(C#N)(C#N)[C@H](c2ccncc2)[C@H]2CC3(CC=C12)OCCO3	0.5	0.3	-10	51*	71*	-5
Cc1nn(CCc2nc(-c3ccco3)cs2)c2[nH]c(=O)cc(C(F)(F)F)c12	0.4	0.3	x	56*	71*	x
CCc1cc2ccccc2nc1SCC(=O)Nc1cc(OC)c(OC)cc1C(=O)O	x	x	5	x	x	x
Cc1nc(-c2coc3cc(OCC(=O)O)ccc3c2=O)cs1	0.5	1.1	-8	47	-5	12
C=CCSc1nc(N)c(C(=O)Nc2ccccc2)cc1C#N	0.8	0.6	7	23	45	-2
c1ccc(-n2nnnc2-n2nnc3ccccc32)cc1	0.1	0.6	-2	94*	36	0
Cc1ccc(S(=O)(=O)N2CCN(c3ccc(C(=O)N4CCOCC4)cc3[N+](=O)[O-])CC2)cc1	x	x	-3	x	x	x
CCN1C(=O)c2cccc3c(S(=O)(=O)Nc4ccccc4OC)ccc1c23	0.4	0	x	61*	99*	36
Cc1ccc(C)c(S(=O)(=O)Nc2ccc3scnc3c2)c1	0	0.3	-36	100*	66*	-1
CCOC(=O)/C(C#N)=C1/C=CN(Cc2ccccc2)C=N1	0.3	0.4	18	68*	57*	-32
CCCNC(=O)C(=O)c1cccn1-c1ccsc1C(=O)OC	0.7	0.9	-8	27	8	11
O=C(O)C1Cc2[nH]cnc2C(c2ccc(F)cc2)N1 (configuration not stated)	x	x	-17	x	x	x
O=C(NCc1ccccc1)c1ccc2c(=O)[nH]c3c(C(=O)NCC4CCCO4)sc(=S)n3c2c1 (configuration not stated)	x	x	-10	x	x	x
CC1(C)NC(=O)N(CCCCOc2ccc(Cl)cc2)C1=O	0.1	0.6	0	86*	44	x
CSc1nnc(-c2sc(-c3ccccc3)nc2C)n1C	0.6	0.3	-9	42	72*	8
CCc1nnc(NC(=O)CSc2nnc3c(n2)[nH]c2ccccc23)s1	x	x	10	x	x	x
COC(=O)CCCc1nc2ccccc2s1	0.6	0.8	14	38	24	6
Cc1ccc(CCNC(=O)C2CCN(S(=O)(=O)c3cccc4nonc34)CC2)cc1	0.9	1.2	-28	5	-22	-16
COc1ccc(OC(=O)Nc2ccccc2)cc1	0.2	0.3	-15	78*	67*	9
CCN(CC)S(=O)(=O)c1ccc(C)c(NC(=O)COc2ccc3c(C)cc(=O)oc3c2)c1	x	x	-10	x	x	x
C=CCn1c(SCc2cc(=O)n3ccsc3n2)nnc1C1CCCCC1	0.1	1	10	88*	1	-5
